{"source": "PubChem BioAssay"}
{"system": "Sam68 (KHDRBS1)", "test": "compounds binding KHDRBS1 protein – biochemical, small-molecule microarray, 635 nm fluorescence, primary screen (AID 1125);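 also: score merges 667 nm channel intensity with signal to noise over triplicate slides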", "settings": "higher = more signal"}
{"smiles": "CCCNC(=O)OC[C@H]1O[C@H](CCON=CC[C@@H]2C=C[C@H](OC(C)=O)[C@@H](COC(C)=O)O2)C=C[C@@H]1Oc1ccc(OC)cc1", "composite z-score": 0.911}
{"smiles": "O[C@@H](Cc1ccccc1)[C@H]1C2C=CCCC(c3ccccc3)=C2CN1Cc1cccc(Cl)c1", "note": "(stereo partly specified)", "composite z-score": 1.31}
{"smiles": "CCCC[C@@H]1C[C@H]1[C@@H](NS(=O)(=O)c1cccc2cccnc12)c1ccc(-c2ccccc2)cc1", "composite z-score": -0.0217}
{"smiles": "O=C1C2=CC[C@H]3C(=O)N(Cc4ccc5c(c4)OCO5)C(=O)[C@H]3[C@H]2[C@H](O)[C@@H]2O[C@H]12", "composite z-score": 0.21}
{"smiles": "CCOC(=O)[C@H](CC(C)C)NC(=O)CCC1CC(OC(=O)NCCc2ccc(F)cc2)CC2(CCCC(COC(=O)NCc3ccccc3)O2)O1", "note": "(stereo partly specified)", "composite z-score": 1.14}
{"smiles": "CCCNC(=O)[C@@H]1c2ccccc2C(=O)N(Cc2ccccc2Cl)[C@H]1c1ccc(CO)cc1", "composite z-score": 1.3}
{"smiles": "CO[C@@H]1COC(=O)CC=C[C@@H](C)COC(=O)[C@H](COCc2ccccc2)NC(=O)CC=C[C@H]1C", "composite z-score": -0.597}
{"smiles": "C=COC[C@H]1CN2[C@@H](CC[C@@H](C)[C@@H]2c2ccc(Br)cc2)C(=O)O1", "composite z-score": 1.33}
{"smiles": "COC(=O)[C@H](C)NC(=O)CCC1CC(OC(=O)NCCc2ccc(F)cc2)CC2(CCCC(COC(=O)NCCc3ccc(Cl)cc3)O2)O1", "note": "(stereo partly specified)", "composite z-score": 1.07}
{"smiles": "COCCCNC(=O)[C@@]1(Sc2ccc(C)cc2)CC(=O)N(Cc2ccccc2)[C@@H]1c1ccc(CO)cc1I", "composite z-score": -0.249}
{"smiles": "Cc1ccc(S(=O)(=O)N[C@@H]2COC(=O)[C@H](C)COC(=O)CC=C[C@H]2C)cc1", "composite z-score": 0.0715}
{"smiles": "C=CC[C@]1(C(=O)NCc2ccccc2)N=C(c2ccc(OCCCO)cc2)O[C@H]1c1ccccc1", "composite z-score": 1.28}
{"smiles": "CCOc1ccc(N2C(=O)/C(=C/C=C/c3ccccc3OC)S(=O)(=O)C2c2cccc([N+](=O)[O-])c2)cc1", "note": "(stereo unspecified)", "composite z-score": -0.319}
{"smiles": "CO[C@H]([C@@H](C)[C@H](OC)c1ccccc1)[C@H](C)[C@@H](OC)[C@H](C)C(C)=O", "composite z-score": -1.24}
{"smiles": "CC(=O)O[C@H]1C2=C(C(=O)[C@@H]3O[C@@H]31)[C@H]1C(C)O[C@@H]2[C@@]23C(=O)[C@@H]4O[C@@H]4[C@@H](O)C2=CO[C@H](C)[C@@H]13", "note": "(stereo partly specified)", "composite z-score": -0.113}
{"smiles": "CC(C)=NOCc1ccc(-c2cc(-c3ccccc3)no2)cc1", "composite z-score": 0.059}
{"smiles": "C=CCC(OC(C)=O)[C@@H]1[C@@H](N(Cc2cc3ccccc3o2)C(=O)Cc2ccc(F)cc2)c2cc(OCCCO)ccc2N1C(=O)Cc1ccc(OC)cc1", "note": "(stereo partly specified)", "composite z-score": -0.243}
{"smiles": "CCN1C(=O)[C@H]2[C@H]3[C@H](O)C=CC(=O)[C@@H]3CC[C@H]2C1=O", "composite z-score": 0.234}
{"smiles": "CC(C)OC(=O)C=C1C[C@@H](c2ccc(C#N)cc2)O[C@@H](c2ccc(C#N)cc2)O1", "composite z-score": 1.32}
{"smiles": "NC(=O)NCC#Cc1ccc2c(c1)[C@]1(C(=O)N2)[C@H](c2ccc(O)cc2)N2[C@H](c3ccccc3)[C@H](c3ccccc3)OC(=O)[C@H]2[C@@H]1C(=O)N1CCCCCCC1", "composite z-score": 0.792}
{"smiles": "Cc1cc2c(nc1C)CCCN2CC(O)CN1CCN(C)CC1", "note": "(stereo unspecified)", "composite z-score": 0.693}
{"smiles": "C[C@@H]1C=CCC(=O)OC[C@H](C)C(=O)N[C@@H](C)C(=O)OC1", "composite z-score": 0.175}
{"smiles": "COc1ccc([Si](C)(C)[C@@H]2[C@@H](CCO)O[C@]3(C(=O)N(Cc4ccc(NC(C)=O)cc4)c4ccccc43)[C@H]2C)cc1", "composite z-score": 1.15}
{"smiles": "COc1ccc([Si](C)(C)[C@H]2[C@H](CC(=O)N3CCC[C@H]3CO)O[C@@]3(C(=O)N(Cc4cccc(N5C(=O)COc6ccccc65)c4)c4ccccc43)[C@@H]2C)cc1", "composite z-score": 1.26}
{"smiles": "C[C@@H](c1ccccc1)N1C(=O)[C@H]2[C@H]3[C@H](O)C=CC(=O)[C@@H]3CC[C@H]2C1=O", "composite z-score": 0.456}
{"smiles": "C=C(COC)/C(=C/C[C@H](OC(=O)c1ccncc1)c1ccc(CO)o1)c1cc(C(=O)OC)ccc1OC", "composite z-score": 1.15}
{"smiles": "COC(=O)CC=C[C@H](C)[C@H](CO)NS(=O)(=O)c1ccc(C)cc1", "composite z-score": 0.217}
{"smiles": "C#CCCCON=C1C[C@@H](O)[C@@H](O)[C@@H]2[C@@H]3C(=O)N(c4cccc(Oc5ccccc5)c4)C(=O)[C@@H]3CC[C@@H]12", "composite z-score": 1.32}
{"smiles": "CC(C)(C)OC(=O)CC[C@]1(C(N)=O)COC(c2ccc(OCCCO)cc2)=N1", "composite z-score": 1.21}
{"smiles": "CC[C@@H](c1ccccc1)n1c(=O)n2n(c1=O)[C@H]1[C@H](O)[C@@H]3O[C@@H]3C(=NOCC=C(C)CCC=C(C)C)[C@H]1CC2", "composite z-score": 1.29}
{"smiles": "COc1ccc(O[C@H]2C=C[C@@H](c3ccccc3)O[C@@H]2COC(=O)CCC(C)=NOC(C)CN2CCCCc3nc(C)c(C)cc32)cc1", "note": "(stereo partly specified)", "composite z-score": -0.433}
